# Results: PubChem BioAssay AID2314 (National Center for Advancing Translational Sciences (NCATS), 2010)
# Where “and” joins values, the source holds several entries; their conditions need not be identical. Identical values can stand only once. About 37,000 (12%) of roughly 300,000 compounds were called active. Rule as the data show it: active = max response mostly above about 13% (no sharp cut-off); inactive = mostly below about 14%. For the sample, actives were picked, then their nearest neighbours and some compounds at random.
# Assay: Cycloheximide Counterscreen for Small Molecule Inhibitors of Shiga Toxin; also: read at 38.3 µM for the half of the compounds with a filed dose; 0% is about no effect
# Settings: cell reporter, cycloheximide protein synthesis inhibition counterscreen; active compounds read high
row,SMILES,max response
1,CC(=O)N1CCCc2cc(S(=O)(=O)N3CCCC(C(=O)NCc4ccc(Cl)cc4)C3)ccc21 (configuration not stated),-1.26% (inactive)
2,COc1cc(NS(=O)(=O)c2ccc(NC(=O)c3ccc([N+](=O)[O-])cc3)cc2)ncn1,-2.23% (inactive)
3,O=C(NCCO)C(=O)NCC(c1ccc2c(c1)OCO2)N1CCN(c2ccc(F)cc2)CC1 (configuration not stated),-1.46% (inactive)
4,CC1=C(C)CC(C(=O)NNC(=O)c2ccccc2O)C(C(=O)O)C1 (configuration not stated),15.2% (active)
5,CCCOc1ccc(-c2c(C(=O)N/N=C/c3ccco3)nnn2-c2nonc2N)cc1,-0.593% (inactive)
6,COc1ccc(S(=O)(=O)N2CCN(C(=S)NCC3CCCO3)CC2)cc1OC (configuration not stated),-1.28% (inactive)
7,CCOc1cc(/C=C2/C(=N)N3OC(C)=CC3=NC2=O)ccc1OC,4.64% (inactive)
8,O=C(C1CCCO1)N1CCN(S(=O)(=O)c2ccc(Br)cc2)CC1 (configuration not stated),-1.38% (inactive)
9,CCn1c(SCC(=O)NC2CC2)nnc1-c1ccccc1OC,-2.41% (inactive)
10,O=C(Nc1ccc(-n2cccn2)cc1)C1CCN(Cc2ccsc2)CC1,1.46% (inactive)
11,Cc1ccc(NC(=O)C2CCCN2S(=O)(=O)c2cccc3cccnc23)c(C)c1 (configuration not stated),-1.86% (inactive)
12,CCOC(=O)C1(Cc2cccc(OC)c2)CCCN(S(=O)(=O)c2cccnc2)C1 (configuration not stated),-3.01% (inactive)
13,CC(C)C[C@H](NC(=O)N1CC(=O)Nc2ccccc21)C(=O)N[C@H](Cc1ccccc1)C(=O)O,-1.39% (inactive)
14,Cc1cc[n+](-c2[nH]c(=O)sc2/C=N/NC(=O)c2ccccc2[O-])cc1C,1.3% (inactive)
15,CC(=O)Nc1ccccc1NC(=O)c1cc(C)cc(C)c1,-1.4% (inactive)
16,COc1ccc(-c2csc(Nc3ccccn3)n2)cc1,40.4% (active)
17,CCC(C(=O)NCCC(C)C)N(Cc1ccccc1Cl)C(=O)c1snc(C(N)=O)c1N (configuration not stated),-2.42% (inactive)
18,COc1ccc(CCNC(=O)CSCc2ccc(Br)cc2)cc1OC,1.16% (inactive)
19,CC(O)C(NS(=O)(=O)c1ccc(Cl)cc1)C(=O)OCc1cc([N+](=O)[O-])cc2c1OCOC2 (configuration not stated),-0.904% (inactive)
20,CCC1=NN2C(=N)/C(=C/c3cc(C)n(-c4ccccc4)c3C)C(=O)N=C2S1,4.37% (inactive)
21,COCCCn1c(Cc2csc(Nc3cccc(Cl)c3)n2)nnc1SCC(=O)OC1CCCCC1,1.16% (inactive)
22,CC(C)(C)c1ccccc1NC(=O)CN1C(=O)NC2(CCCC2)C1=O,-4.11% (inactive)
23,Nc1ccc(-c2nnc(-c3ccccc3)o2)cc1,51.7% (active)
24,O=C1CSC(=S)N1c1ccc(O)cc1,0.99% (inactive)
25,Nc1nc(-c2ccccc2)cc(-c2ccccc2)n1,21% (active)

row,SMILES,max response
1,C/C(=N\N)c1c(-c2ccccc2)c2cc(Br)ccc2[nH]c1=O,1% (inactive)
2,COC(=O)[C@H](Cc1ccccc1)NC(=O)N1CC(C)OC(C)C1 (some centres not stated),0.915% (inactive)
3,O=c1c2sccc2nc(SCc2cc(=O)n3ccccc3n2)n1-c1ccc(Br)cc1,-4.5% (inactive)
4,COC(=O)[C@@H](NC(=O)NCc1cccc(OC)c1)C(C)C,-2.02% (inactive)
5,Cc1ccc(C(=O)/C=C/c2c(C)nn(-c3ccccc3)c2Cl)cc1,37.8% (active)
6,CC(=NCc1ccc2c(c1)OCO2)C1=C(O)c2ccccc2C1=O,14.2% (active)
7,COc1cc2nc(CN(C)Cc3ccc(F)cc3)[nH]c(=O)c2cc1OC,-2.34% (inactive)
8,CCOCCCNC(=O)C1(O)c2cc(Br)ccc2NC(=O)N1c1ccc(C)c(C)c1 (configuration not stated),-2.74% (inactive)
9,Cc1ccc(NC(=O)Nc2ccccc2)c(Br)c1,64.5% (active)
10,CN(CCc1ccccn1)C(=O)c1ccc(OC2CCN(Cc3ccccn3)CC2)cc1,0.254% (inactive)
11,Cc1cccc(NC(=O)C(C)SCc2ccccc2)c1 (configuration not stated),21.6% (active)
12,COc1ccc(OC)c(NC(=O)CN(C)CCOc2ccc(Br)cc2)c1,-3.46% (inactive)
13,Cc1ccc2nc(-c3ccncc3)cc(C(=O)Nc3ccncc3)c2c1,6.6% (inactive)
14,Cc1ccccc1NC(=O)C(C)c1ccc(-c2ccccc2)c(F)c1 (configuration not stated),-5.36% (inactive)
15,CCOc1ccc(/C=N/NC(=O)CSc2ccccn2)cc1O,1.88% (inactive)
16,CCN1C(=S)N[C@@H](CCc2ccccc2)[C@H](C(=O)OC)[C@H]1C,-1.59% (inactive) and -1.62% (inactive)
17,CCOC(=O)c1sc(NC(=O)c2ccncc2)nc1C,0.888% (inactive)
18,CCOC(=O)/C=C/C(=O)OCC(=O)NC(c1ccccc1)c1ccccc1,19.8% (active)
19,Cc1cccc(OCCC(=O)Nc2ccccc2C(N)=O)c1,12.6% (inactive)
20,Cc1cc(C)cc(NC(=S)NCc2ccc(F)cc2)c1,-3.19% (inactive)
21,O=C(COc1ccc2oc3c(c2c1)CCCC3)Nc1ccccn1,28.6% (active)
22,CCCc1cc(=O)[nH]c(SCC(=O)Nc2sc3c(c2C#N)CCCC3)n1,-1.28% (inactive)
23,COc1ccc(CNC(=O)C(c2ccc(O)cc2)N(Cc2ccco2)C(=O)c2snc(C(N)=O)c2N)cc1 (configuration not stated),2.14% (inactive)
24,O=C(CN1CCOCC1)N1CCCc2c1c(=O)oc1ccc(OCc3ccccc3)cc21,-7.12% (inactive)
25,CCOc1ccccc1CN1CCN(C2CCC2)CC1CCO (configuration not stated),-0.61% (inactive)

row,SMILES,max response
1,COc1ccc(OC)c(NC(=O)C2CCCN2S(=O)(=O)c2cccc3nsnc23)c1 (configuration not stated),12.5% (inactive)
2,O=C(Nc1cccc2cccnc12)c1cccc(Cl)c1,49.1% (active)
3,Brc1ccccc1C1Nc2cccc3cccc(c23)N1,-2.34% (inactive)
4,CCOc1ccc(NC(=O)CCC(=O)NNC(=O)NC2CCCCC2)cc1,-3.92% (inactive)
5,Cc1occc1C(=O)Nc1nnc(C2CCCCC2)s1,17.4% (active)
6,O=C(O)CSc1nccc2ccccc12,2.48% (inactive)
7,CCC(C)(C)NC(=O)C(c1ccc(O)cc1)N(C(=O)Cn1nnc2ccccc21)c1ccc(NC(C)=O)cc1 (configuration not stated),-2.51% (inactive)
8,CC(=O)c1c(O)cc2n(c1=O)-c1ccc(Cl)cc1C2(C)C,-1.91% (inactive)
9,O=C(Cn1nc([N+](=O)[O-])nc1Br)NC1CCCCC1,-4.71% (inactive)
10,O=C(NCc1ccc2c(c1)OCO2)C(=O)NCC1OCCN1S(=O)(=O)c1ccc(F)cc1 (configuration not stated),0.524% (inactive)
11,CC(C)C(c1nnnn1C1CCCCC1)N1CCN(C(=O)c2ccco2)CC1 (configuration not stated),-3.08% (inactive)
12,O=C(CN1CCN(c2ccccn2)CC1)NC1CCCCC1,9.34% (inactive)
13,CC(=O)c1ccc(S(=O)(=O)NCc2nnnn2-c2ccccc2)cc1,-4.62% (inactive)
14,O=C(c1ccc(S(=O)(=O)N2CCOCC2)cc1)N1CCN(c2ccccc2)CC1,-2.23% (inactive)
15,O=C(CN1CCN(c2ccc(O)cc2)CC1)Nc1ccc(-c2ccccc2)cc1,-0.918% (inactive)
16,Cc1nn(Cc2ccc(Cl)cc2)c(Cl)c1/C=N/NC(=O)CNc1ccccc1F,-0.244% (inactive)
17,O=C(Nc1cccnc1)c1ccc2c(c1)OCO2,19.3% (active)
18,CCOc1ccc2nc(NC(=O)CSc3nc4c(c(=O)n(C)c(=O)n4C)n3CC)sc2c1,-6.89% (inactive)
19,COC(=O)C1=C(C)NC2=C(C(=O)c3ccccc32)C1c1ccc(-c2ccc(C(=O)O)cc2)o1 (configuration not stated),28.7% (active)
20,CN(c1ccc2nc3ccccc3c(=O)n2n1)C1CCCCC1,-12.8% (inactive)
21,O=C(CSCc1ccc([N+](=O)[O-])cc1)Nc1cccc(C(=O)Nc2ccccc2C(=O)O)c1,-3.69% (inactive)
22,COc1ccc(N(Cc2cc3cc(OC)ccc3[nH]c2=O)S(C)(=O)=O)cc1,-1.64% (inactive)
23,CCOc1ccc(OCC(=O)Nc2c3c(nn2C(C)(C)C)CS(=O)(=O)C3)cc1,0.307% (inactive)
24,CC(Sc1nnnn1C)C(=O)NC(=O)NC1CCCCC1 (configuration not stated),0.707% (inactive)
25,CN1C(=O)c2ccc(C(=O)Nc3ccc(Br)cn3)cc2C1=O,1.67% (inactive)

row,SMILES,max response
1,Nc1c(NCCc2ccccc2)c2ccccc2oc1=O,23.7% (active)
2,CC(C)N1CCC(=NNc2ccc([N+](=O)[O-])cc2S(=O)(=O)N2CCOCC2)CC1,-2.55% (inactive)
3,O=C(NCCCn1ccnc1)C(=O)c1cn(CC(=O)N2CCCCCC2)c2ccccc12,10.1% (inactive)
4,O=C(NCC1CCCO1)c1cc2c([nH]c3ccccc32)c(-c2ccc(F)cc2)n1 (configuration not stated),-1.44% (inactive)
5,CCOC(=O)c1cccc(NC(=O)C2CCN(c3ncnc4c3nc3n4CCCCC3)CC2)c1,-6.95% (inactive)
6,N#Cc1c(-c2cccs2)nc(SCC(=O)c2ccc(Br)cc2)[nH]c1=O,2.73% (inactive)
7,COCCCNc1nc2c(-c3cccc(C)c3)nnn2c2ccc(Cl)cc12,11.5% (active)
8,Cc1ccc(S(=O)(=O)Cc2cc(-c3ccc(Cl)cc3)no2)cc1,0.779% (inactive)
9,Cc1ccc(S(=O)(=O)N2CCN(CC(=O)N/N=C/c3ccc(Br)s3)CC2)cc1,-1.09% (inactive)
10,COc1ccccc1OCCNC(=O)CCNC(=O)c1ccccc1Cl,5.13% (inactive)
11,COc1cc(C(=S)N2CCOCC2)cc(OC)c1OC(=O)c1ccc([N+](=O)[O-])cc1[N+](=O)[O-],3.8% (inactive)
12,COc1ccc(NS(=O)(=O)c2ccc3oc(SCC(N)=O)nc3c2)cc1,-2.16% (inactive)
13,COc1ccc(N2CCC(CNC(=S)Nc3c(C)cccc3C)C2)cc1 (configuration not stated),-1.13% (inactive)
14,CCOc1cc(/C=C2\C(=N)N3N=C(C)SC3=NC2=O)ccc1OCCOc1ccccc1,-1.53% (inactive)
15,O=C(CCN1C(=O)[C@H]2CC=CC[C@H]2C1=O)NCc1nc(-c2ccccc2)no1,6.47% (inactive)
16,N#Cc1c(N2CCCCC2)nc(N)c2c(N)nc(SCC(=O)O)cc12,-0.559% (inactive)
17,COc1ccccc1Nc1nc(N)nc(CSC(=S)N2CCOCC2)n1,23.7% (active)
18,CCOC(=O)C1=C(O)/C(=C/c2cc(C)n(-c3ccccc3)c2C)N=C1C,10.2% (active)
19,Nc1ncc(CN2CCCC(C(=O)Nc3ccc(-c4ccco4)cc3)C2)cn1 (configuration not stated),-1.66% (inactive)
20,CN1C(=O)/C(=C\c2cc(Br)cs2)c2ccccc21,46.4% (active)
21,CC1(C)C=C2[C@H]3CC[C@@H]4[C@@]5(C)CCC(=O)C(C)(C)[C@@H]5CC[C@@]4(C)[C@]3(C)CC[C@@]2(C(=O)O)CC1,4.36% (inactive)
22,CC1CCCCN1CCCNc1ccc(C(CC(N)=O)NC(=O)c2ccccc2)cc1[N+](=O)[O-] (configuration not stated),-1.02% (inactive)
